# Experimental data from PubChem BioAssay (NCATS).
# Inconclusive results are not listed. Entries that show only a call come without a potency. Activity calls are given as the source filed them. Calls come from the whole dose curve; as a rule, active = well fitted curve in the direction sought with a large enough effect in the repeat runs; inconclusive = weak or mixed curves; inactive = no such curve, though single readings can be large; an effect the other way counts as inactive or inconclusive.
# Molecular target: Cytochrome P450 2D6 (Homo sapiens) (UniProt P10635)
# Assay: Cytochrome P450 family 2 subfamily D member 6 (CYP2D6) small molecule antagonists: luciferase biochemical (cell-free) qHTS assay (AID 1645840)
# Settings: P450-Glo CYP2D6 enzyme, luciferin luminescence, 1 h; series mostly up to 57.4 µM
# In short: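 P450-Glo luminescent screen: recombinant CYP2D6 enzyme–proluciferin substrate mix preincubated with compound 10 min at room temperature, then NADPH regeneration added for 1 h at room temperature. Detection reagent added for 20 min; luciferin light read as relative luminescence units.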
# Note: nearly all actives have a fitted effect of over 55% in size.
# Potency is the fitted concentration of half-maximal effect.
# Cytochrome P450 2D6 (Homo sapiens), sequence (P10635 whole entry, looked up): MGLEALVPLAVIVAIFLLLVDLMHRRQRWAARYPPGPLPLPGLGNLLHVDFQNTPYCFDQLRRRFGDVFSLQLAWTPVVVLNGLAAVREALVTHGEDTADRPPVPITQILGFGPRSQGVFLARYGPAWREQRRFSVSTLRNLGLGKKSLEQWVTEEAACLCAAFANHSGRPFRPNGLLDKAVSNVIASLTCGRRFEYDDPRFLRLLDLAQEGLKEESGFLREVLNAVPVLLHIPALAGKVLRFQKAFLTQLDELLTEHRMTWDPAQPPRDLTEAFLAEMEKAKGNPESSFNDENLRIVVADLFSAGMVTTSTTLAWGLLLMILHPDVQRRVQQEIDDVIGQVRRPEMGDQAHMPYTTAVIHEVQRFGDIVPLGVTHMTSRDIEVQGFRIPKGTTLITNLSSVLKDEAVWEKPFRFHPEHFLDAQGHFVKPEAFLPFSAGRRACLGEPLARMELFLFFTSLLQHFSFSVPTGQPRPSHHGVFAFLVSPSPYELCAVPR
row,Structure (SMILES),Potency
1,CNC(=O)c1ccc(Nc2ncc(C(F)(F)F)c(NCc3nccnc3N(C)S(C)(=O)=O)n2)cc1,inactive
2,Cc1c(-c2ccnn2C)cc(C(=O)NCc2ccc(S(C)(=O)=O)cn2)c(=O)n1-c1cccc(C(F)(F)F)c1,inactive
3,FC(F)(F)c1cc(C(F)(F)F)c2ccc3nc(-c4nnco4)cn3c2n1,inactive
4,O=C(c1ccccn1)c1cnn2c(-c3ccncc3)ccnc12,13.5 µM (active)
5,Nc1nc(CC(=O)Nc2ccc(CCNCC(O)c3ccccc3)cc2)cs1 (stereo not given),0.477 µM (active)
6,O=C(O)[C@H]1CCCC[C@H]1C(=O)N1CCc2ccccc2[C@H]1CN1C(=O)c2ccccc2C1=O,inactive

# Molecular target: Cytochrome P450 2C9 (Homo sapiens) (UniProt P11712)
# Assay: Cytochrome P450 family 2 subfamily C member 9 (CYP2C9) small molecule antagonists: luciferase biochemical (cell-free) qHTS assay (AID 1645842)
# Settings: P450-Glo CYP2C9 enzyme assay, luciferin luminescence; series mostly up to 57.4 µM
# In short: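 Luminescence, after 20 min with luciferin detection reagent, reflected CYP2C9 turnover during a 1 h NADPH-driven reaction at 37C. Enzyme-substrate mix contained 0.4% bovine serum albumin and was preincubated with compound 10 min at room temperature.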
# Cytochrome P450 2C9 (Homo sapiens), sequence (P11712 whole entry, looked up): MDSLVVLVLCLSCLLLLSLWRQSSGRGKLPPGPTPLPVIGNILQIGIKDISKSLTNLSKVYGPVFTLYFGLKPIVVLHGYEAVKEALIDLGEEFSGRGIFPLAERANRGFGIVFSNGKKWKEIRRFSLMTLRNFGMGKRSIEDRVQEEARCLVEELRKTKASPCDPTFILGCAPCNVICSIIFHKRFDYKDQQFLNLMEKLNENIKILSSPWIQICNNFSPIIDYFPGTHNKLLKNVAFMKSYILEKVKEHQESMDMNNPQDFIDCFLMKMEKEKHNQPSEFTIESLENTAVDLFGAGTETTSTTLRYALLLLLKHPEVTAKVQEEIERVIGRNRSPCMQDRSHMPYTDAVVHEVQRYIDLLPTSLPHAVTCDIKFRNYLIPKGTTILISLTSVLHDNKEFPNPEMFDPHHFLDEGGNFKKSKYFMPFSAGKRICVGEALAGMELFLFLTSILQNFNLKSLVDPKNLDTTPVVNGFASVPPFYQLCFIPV
Structure (SMILES),Potency,"activity change, negative = inhibition"
CC(C)(C)NCC(O)COc1cccc2c1CCCC2=O (stereo not given),inactive,
COc1cccc(-n2nc(C(=O)O)cc2-c2ccc(C3CCCCC3)c(Cl)c2)c1,inactive,
C#Cc1cnc2[nH]c(=O)n(C(CC)CC)c2n1,8.49 µM (active),
O=C(c1ccc(F)cc1)C1CCN(CCn2c(=O)nc3n(c2=O)CCCC3)CC1,inactive,
CC(C)C(=O)c1cn(CC(=O)COc2ccc(Oc3ccccc3)cc2)c2ccc(C(=O)O)cc12,inactive,
C(#Cc1cccc(CN2CCOCC2)c1)CCN1CCCCC1,inactive,
Cc1cccc(-c2[nH]c(CNc3ccccc3F)nc2-c2ccc3ncnn3c2)n1,21.3 µM (active),
CC(C)(C)NCc1cc(Nc2ccnc3cc(Cl)ccc23)c2c(c1O)CCCC2,,-23.1% [at 11.5 µM] (inactive)
O=C(O)C[C@@H](NC(=O)c1cc(-c2ccc(-c3ccncc3)cc2)cs1)c1ccccc1,26.8 µM (active),
CC[C@H]1OC(=O)C[C@@H](O)[C@H](C)[C@@H](O[C@@H]2O[C@H](C)[C@@H](O)[C@H](N(C)C)[C@H]2O)[C@@H](CCN2C[C@H](C)C[C@H](C)C2)C[C@@H](C)C(=O)/C=C/C(C)=C/[C@@H]1CO[C@@H]1O[C@H](C)[C@@H](O)[C@@H](OC)[C@H]1OC,inactive,
CC(C)(C)c1cc(CN2CCN(CC(O)c3ccc(Cl)cc3)CC2)cc(C(C)(C)C)c1O (stereo not given),8.49 µM (active),
CCN(CC)Cc1cc(Nc2ccnc3cc(Cl)ccc23)ccc1O,inactive,
COc1ccccc1[C@@H]1C2=C(CC(C)(C)CC2=O)Nc2n[nH]c(C(F)(F)F)c21,8.49 µM (active),
COC(=O)C1=C(C#N)NC(C)=C(C(=O)OC(C)C)C1c1cccc([N+](=O)[O-])c1 (stereo not given),1.07 µM (active),
O=C(O)c1ccc(CCCc2ccc(OCCc3ccc(F)cc3)cc2)o1,inactive,
CC(=O)OCC(=O)[C@@]12OC3(CCCC3)O[C@@H]1C[C@H]1[C@@H]3CCC4=CC(=O)C=C[C@]4(C)[C@@]3(F)[C@@H](O)C[C@@]12C,13.5 µM (active),
C[C@H](NCc1ccc(OCc2ccccc2F)cc1)C(N)=O,inactive,
CCCCC(CC)COC(=O)CC(C(=O)OCC(CC)CCCC)S(=O)(=O)O (stereo not given),inactive,
O=C(NCc1ccc(OC(F)(F)F)cc1)C1c2ccccc2C(=O)N1C1CCOCC1 (stereo not given),12 µM (active),
CCn1cc(C2=NOC(C(=O)Nc3c(C)n(C)n(-c4ccccc4)c3=O)C2)c(C)n1 (stereo not given),1.9 µM (active),
O=S(=O)(Nc1ccc(C(O)(C(F)(F)F)C(F)(F)F)cc1)c1cccs1,1.9 µM (active),
Cn1c(=O)cc(N2CCCC(N)C2)n(Cc2ccccc2C#N)c1=O (stereo not given),inactive,
COc1cc(N2CCC(O)CC2)ccc1Nc1cc(Nc2ccccc2S(=O)(=O)C(C)C)c2cc[nH]c2n1,6.61 µM (active),
Cc1nn(C)c2c1C(c1ccc(C(F)(F)F)cc1)C(C#N)=C(N)O2 (stereo not given),21.3 µM (active),
